Several values for one entry are separate records, joined by “and”; a condition that tells them apart may be missing. Identical values can stand only once. Unmarked numbers belong to inactive results. Records with an inconclusive call do not appear. Activity calls are given as the source filed them. Calls come from the whole dose curve; as a rule, active = well fitted curve in the direction sought with a large enough effect; inconclusive = small, poorly fitted or top-dose-only effect, or another doubt; inactive = no such curve, though single readings can be large; an effect the other way counts as inactive or inconclusive.
Target: Cytochrome P450 2D6 (Homo sapiens) (UniProt P10635)
Assay: qHTS Assay for Inhibitors and Substrates of Cytochrome P450 2D6 (AID 891); note: nearly all actives have a fitted effect of over 60% in size; note: potency is the fitted concentration of half-maximal effect;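 for activity change, negative = inhibition: luciferin methyl ether substrate demethylated by CYP2D6 with NADPH regeneration; % is set by controls: 0 for no effect and ±100 for the full control effect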
Details: recombinant CYP2D6, luciferin-ME EGE luminescence; series mostly up to 57.1 µM; activity change, negative = inhibition: at the top concentration
How it was run: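 Human CYP2D6 (5 nM) with 30 uM Luciferin-ME EGE (at Km) in 100 mM KPO4, compound preincubated 10 min, then NADPH regeneration system for 60 min at room temperature. Luciferin read by luminescence; normalized to 1.43 uM quinidine.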

Chain of Cytochrome P450 2D6 (Homo sapiens) (P10635 whole entry, looked up): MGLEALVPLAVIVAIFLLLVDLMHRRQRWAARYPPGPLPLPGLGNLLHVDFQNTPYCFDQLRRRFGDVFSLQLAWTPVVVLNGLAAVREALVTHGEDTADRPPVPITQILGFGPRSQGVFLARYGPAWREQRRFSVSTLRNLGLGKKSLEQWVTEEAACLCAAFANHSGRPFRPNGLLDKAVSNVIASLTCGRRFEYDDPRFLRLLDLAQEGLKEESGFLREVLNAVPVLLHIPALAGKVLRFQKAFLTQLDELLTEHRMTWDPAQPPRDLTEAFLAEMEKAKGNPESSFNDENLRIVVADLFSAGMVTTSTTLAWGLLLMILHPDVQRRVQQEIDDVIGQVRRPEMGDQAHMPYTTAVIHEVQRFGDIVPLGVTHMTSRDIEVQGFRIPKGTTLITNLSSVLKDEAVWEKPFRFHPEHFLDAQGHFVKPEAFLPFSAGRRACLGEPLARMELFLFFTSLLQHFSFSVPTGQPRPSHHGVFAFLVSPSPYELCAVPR

Row | Compound | Potency | activity change, negative = inhibition
1 | CCS(=O)(=O)Nc1cccc(C(=C2CCCCC2)c2cnc[nH]2)c1 | 7.94 µM (active) | –
2 | CC(C)(C)c1cc(O)ccc1O | – | 11.9% [at 11.4 µM]
3 | O=C1C=CC(=O)C=C1 | – | 2.84%
4 | CCC(=O)O[C@@](Cc1ccccc1)(c1ccccc1)[C@@H](C)CN(C)C | 7.94 µM (active) | –
5 | CN(N=O)c1ccc(O)c(O)c1 | – | 4.15%
6 | c1ccc2c(c1)[I+]c1ccccc1-2 | 3.98 µM (active) and 794 nM (active) | –
7 | O=S1(=O)N(CCN2CC=C(c3c[nH]c4cc(F)ccc34)CC2)c2cccc3c2N1CCC3 | 0.199 µM (active) | –
8 | O=[N+]([O-])c1cc(O)c(O)c([N+](=O)[O-])c1 | – | 7.79%
9 | O=c1c2ccccc2[se]n1-c1ccccc1 | 10 µM (active) and 1 µM (active) | –
10 | Cc1c2ccncc2c(C)c2c1[nH]c1ccccc12 | 31.6 µM (active) and 6.31 µM (active) | –

Target: Cytochrome P450 2C19 (Homo sapiens) (UniProt P33261)
Assay: qHTS Assay for Inhibitors and Substrates of Cytochrome P450 2C19 (AID 899); note: nearly all actives have a fitted effect of over 60% in size; note: potency is the fitted concentration of half-maximal effect; for activity, negative = inhibition: % is set by controls: 0 for no effect and ±100 for the full control effect
Details: recombinant CYP2C19, luciferin-H EGE luminescence; series mostly up to 57.1 µM; activity, negative = inhibition: at the top concentration
How it was run: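 5 nM human CYP2C19 with 10uM Luciferin-H EGE (at KM) in 50mM KPO4, compound preincubated 10 min at 37C, then NADPH regeneration for 60 min at 37C. Luciferin read by luminescence after detection reagent; normalized to 57uM ketoconazole as full inhibition.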

Chain of Cytochrome P450 2C19 (Homo sapiens) (P33261 whole entry, looked up): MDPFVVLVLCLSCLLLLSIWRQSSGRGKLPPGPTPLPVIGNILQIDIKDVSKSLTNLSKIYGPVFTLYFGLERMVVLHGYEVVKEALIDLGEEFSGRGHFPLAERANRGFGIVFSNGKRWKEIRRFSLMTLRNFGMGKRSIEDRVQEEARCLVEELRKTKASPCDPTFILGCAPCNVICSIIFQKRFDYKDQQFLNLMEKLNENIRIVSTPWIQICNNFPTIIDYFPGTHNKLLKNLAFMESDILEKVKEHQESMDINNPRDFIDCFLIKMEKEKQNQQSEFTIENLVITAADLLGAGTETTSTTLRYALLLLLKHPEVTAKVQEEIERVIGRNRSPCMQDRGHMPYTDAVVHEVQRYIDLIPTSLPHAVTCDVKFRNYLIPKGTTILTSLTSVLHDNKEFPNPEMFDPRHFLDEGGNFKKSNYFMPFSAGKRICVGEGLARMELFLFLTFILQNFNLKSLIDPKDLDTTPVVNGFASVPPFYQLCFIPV

Row | Compound | Potency | activity, negative = inhibition
11 | CCS(=O)(=O)Nc1cccc(C(=C2CCCCC2)c2cnc[nH]2)c1 | 0.0079 µM (active) | –
12 | Nc1ccc(CCN2CCN(c3cccc(C(F)(F)F)c3)CC2)cc1 | 7.94 µM (active) | –
13 | CC(C)(C)c1cc(O)ccc1O | – | -31.1% [at 11.4 µM]
14 | O=C1C=CC(=O)C=C1 | – | 9.22%
15 | CN(N=O)c1ccc(O)c(O)c1 | – | -19.2%
16 | c1ccc2c(c1)[I+]c1ccccc1-2 | 501 nM (active) and 63.1 nM (active) | –
17 | O=S1(=O)N(CCN2CC=C(c3c[nH]c4cc(F)ccc34)CC2)c2cccc3c2N1CCC3 | 6.31 µM (active) | –
18 | O=[N+]([O-])c1cc(O)c(O)c([N+](=O)[O-])c1 | – | -2.32%
19 | O=c1c2ccccc2[se]n1-c1ccccc1 | 1.58 µM (active) and 126 nM (active) | –
20 | Cc1c2ccncc2c(C)c2c1[nH]c1ccccc12 | 6.31 µM (active) and 3.16 µM (active) | –
21 | CCCn1c(C)c(C(=O)c2ccc3ccccc3c2)c2ccccc21 | 7.94 µM (active) | –

Tested on: not listed separately
Assay: Confirmation and Secondary Assay for Modulators of Hemoglobin Beta Chain Splicing at IVS2 654 locus (AID 910);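 note: HeLa cells stably carrying EGFP split by mutant beta-globin IVS2-654 intron; % of control where 0% means no effect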
Details: HeLa EGFP-654 splicing reporter, GFP fluorescence, 48 h; series mostly up to 46.1 µM; activation (splicing correction): at the top concentration
How it was run: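 HeLa cells stably expressing EGFP interrupted by β-globin IVS2-654 intron, seeded overnight in Opti-MEM/2% FCS, then treated 2 days at 37 °C. Restored splicing read as total peak GFP intensity per well by laser scanning cytometry (488 nm excitation, 500–520 nm emission); 500 nM antisense PNA as control.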

Row | Compound | activation (splicing correction)
22 | CC(N)Cc1ccc(O)cc1 (stereo not given) | 2.79%
23 | COc1ccc(OC)c(C(O)C(C)N)c1 (stereo not given) | 9.84%
24 | C=CCC1(C(C)CCC)C(=O)N=C(S)NC1=O (stereo not given) | -0.676% [at 38.3 µM]
25 | CN1C2CCC1CC(OC(c1ccccc1)c1ccccc1N)C2 (stereo not given) | -0.635% [at 38.3 µM]
26 | [N-]=[N+]=CC(=O)OCC(N)C(=O)O (stereo not given) | 3.25%
27 | O=C1CCO1 | -2.47%
28 | O=[N+]([O-])c1cc(O)c(O)c([N+](=O)[O-])c1 | 0.352% [at 38.3 µM]
29 | COc1ccc2[nH]cc(CCN)c2c1 | 2.08% [at 38.3 µM]
30 | Clc1ccc(Cl)cc1 | -0.771% [at 38.3 µM]

Source: PubChem BioAssay (NCATS)
